LASV entry inh: blocks Lassa virus binding to or entry into cells; AID 540256; 300,000 compounds, 1.2% hits; Potency, µM (doses to about 37.9 µM), without a hit: top-dose activity change, negative = inhibition, actives largely listed as inhibitors; Lassa virus pseudotype entry inhibition, cell reporter; calls by dose curve; tested in HEK293 cells; also: nearly all actives have a fitted effect of over 50% in size
HCV inhibitor: HCV inhibition; Huh7.5.1 HCVcc-Cre infection, luciferase reporter, 44 h; Potency, µM (doses to about 41.8 µM), for inactives: top-dose activity change, negative = inhibition, usual class: inhibitors; 340,000 compounds, 3.4% hits; AID 651820; active = well fitted inhibition curve with a large enough effect; inconclusive = small, poorly fitted or top-dose-only effect, or another doubt; inactive = no such curve, though single readings can be large or run the other way
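Infectious HCV cell culture screen: compound-treated cells (1,000/well, pre-plated 4 h) are infected with HCVcc-Cre at roughly 0.5 moi and grown 44 h. Infection is quantified by luciferase signal after 15 min substrate incubation at room temperature.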
Vaccinia mCherry: vaccinia inhibition (mCherry reporter). Potency, µM (highest dose often 36.5 µM), inactives show top-dose activity change, negative = inhibition, most hits filed as inhibitors. AID 720579. 310,000 compounds, 0.63% hits. Vaccinia virus mCherry reporter infection, fluorescence; calls by dose curve; tested in A549 cells; also: nearly all actives have a fitted effect of over 35% in size
Marburg entry inh: inhibitors of Marburg virus binding or cell entry; Potency, µM (highest dose often 37.8 µM), for the others: top-dose activity change, negative = inhibition, actives largely listed as inhibitors; 300,000 compounds, 1.8% hits; Marburg virus pseudotyped entry inhibition, cell reporter; calls by dose curve; tested in HEK293 cells
VACV Venus inh: vaccinia inhibition (Venus reporter); Vaccinia virus Venus reporter expression, fluorescence; Potency, µM (doses to about 36.5 µM), for the others: top-dose activity change, negative = inhibition, usual class: inhibitors; 330,000 compounds, 0.46% hits; AID 720580; calls by dose curve; tested in A549 cells; also: nearly all actives have a fitted effect of over 30% in size
* marks the source's active call; other numbers are inactive results; i = inactive; ? = inconclusive; . = no result given; [ ] = another dose, or the depositor's remark. Rows were chosen to be rich in hits. Some 4.6% of all compounds tested hit in one or more screens of this group. % is scaled to controls: 0 for no effect and ±100 for the full control effect; potency is read from the fitted curve at half-maximal effect.

SMILES | LASV entry inh | HCV inhibitor | Vaccinia mCherry | Marburg entry inh | VACV Venus inh
CCCCN(CC)CCNC(=O)c1cc2c(=O)n(CC)c3ccccc3c2s1 | ? | 2.5µM* | -21% | ? | -23%
CCOc1cc(C(=O)CSc2nnc(CNc3ccc(Cl)cc3)o2)ccc1NC(=O)CC | ? | 11µM* | ? | ? | 13µM*
Cc1cc2nc(-c3ccc(Br)cc3)cc(C(F)(F)F)n2n1 | 7%[46.1 µM] | . | -14% | -27%[46.1 µM] | -9%
C/C(=N\Nc1nc(-c2ccccn2)nc2ccccc12)c1ccc(F)cc1 | . | 4.5µM* | . | . | .
Cc1ccc(C)c(CN2CCc3nnc(CNC(=O)c4cc(C)oc4C)n3CC2)c1 | . | . | -20% | . | -13%
O=C(CC1NCCNC1=O)Nc1ccc(F)c(Cl)c1 (stereo not drawn) | 0%[46.1 µM] | . | -7% | 0%[46.1 µM] | -2%
CCOc1cc(C(=O)Nc2ccc3c4c(cccc24)C(=O)N3CC)cc(OCC)c1OCC | -3% | ? | . | 18µM* | .
COc1ccccc1NC(=O)c1ccc(S(=O)(=O)N2CCCC2)cc1 | . | -12% | 2% | . | -16%
CCOC(=O)c1sc(NC(=S)NC(=O)c2ccccc2)c(C(=O)OCC)c1C | -6% | ? | -14% | -19% | -3%
CCN1C=CC(=C2C(=O)c3ccccc3C2=O)C=C1 | 0.65µM* | -7% | . | 1.8µM* | .
O=C(Nc1ccccc1-c1nc2ccccc2[nH]1)c1ccc(S(=O)(=O)N2CCCCC2)cc1 | -10% | -27% | . | 3% | .
CCCn1c(SCC(=O)Nc2ccccc2C(=O)OC)nc2c1c(=O)n(C)c(=O)n2C | 1% | ? | . | -3% | .
CCOc1ccc(NC(=O)CCc2c(C)nc3cc(-c4ccccc4OC)nn3c2C)cc1 | 28%[46.1 µM] | . | -11% | 14%[46.1 µM] | -13%
O=C(CN1CCNCC1)Nc1ccc(Oc2ccccc2)cc1 | -6% | 7.9µM* | . | ? | .
CCOc1ccc(NC(=S)NC(=O)/C=C/c2ccc(C)cc2)c([N+](=O)[O-])c1 | ? | -31% | -13% | ? | -9%
COc1ccc(-c2noc(CSc3nc(N)cc(=O)[nH]3)n2)cc1 | -5%[46.1 µM] | 25µM* | -12% | . | -12%
O=C(NCc1ccco1)c1ccc2c(c1)N(Cc1ccccc1)C(=O)c1ccccc1S2(=O)=O | -18%[46.1 µM] | . | -10% | 1%[46.1 µM] | -6%
COc1ccccc1-c1cn(S(=O)(=O)c2ccc(F)cc2)nc1N | -25% | 10µM* | . | ? | ?
Cc1oc(-c2nc3ccccc3n2C)cc1C(=O)c1ccccc1 | 2.8µM* | -4% | -3% | 11µM* | -4%
O=C(Nc1ccccc1)Nc1cc(OCC(F)(F)F)cc(OCC(F)(F)F)c1 | ? | 6.3µM* | ? | ? | ?
O=C(/C=C/c1ccnc2ccccc12)c1cccs1 | ? | ? | i | 3.2µM* | -20%
O=C(NC1CC1)c1ccc2nc(-c3ccco3)c(-c3ccco3)nc2c1 | . | . | 15% | . | -7%
Brc1ccc(N=Nc2ccc3ccccc3n2)cc1 | 1.1µM* | -25% | -1% | ? | -3%
O=S(=O)(c1ccc2ccccc2c1)N(C[C@@H](O)CN1CCOCC1)c1ccccc1 | . | . | . | 19% | .
CCOC(=O)CSc1nc2c([nH]c3ccccc32)c(=O)n1C | ? | 4% | . | 1% | .
SMILES | LASV entry inh | HCV inhibitor | Vaccinia mCherry | Marburg entry inh | VACV Venus inh
CCOC(=O)C1CCCN(C(=O)c2cc(Nc3ccc(OC)cc3OC)nc3ccccc23)C1 (stereo not drawn) | ? | ? | . | -17% | .
CCNC(=O)C(=O)N/N=C/c1cc([N+](=O)[O-])ccc1O | -27% | 11% | -12% | ? | -4%
COc1ccc(-c2cc(C(=O)Nc3ccc(C)c(N)c3)c3ccccc3n2)cc1 | ? | 11µM* | ? | ? | -23%
O=C(c1ccccc1)C1OC1C(=O)c1ccccc1 (stereo not drawn) | ? | -24% | ? | 7.9µM* | -29%
COC(=O)C1=C(C)N(Cc2ccccc2)C(=NCc2cccc(C(F)(F)F)c2)N[C@H]1c1cccc(F)c1 | . | ? | ? | . | 13µM*
CCN(c1ccccc1)S(=O)(=O)c1ccc(OC)c(NC(=O)Cc2ccccc2OC)c1 | . | 10µM* | . | . | .
O=C(c1ccccc1)c1ccc2ccccc2c1 | 3%[46.1 µM] | -5% | i | 6%[46.1 µM] | 1%
CN(C)c1cc[n+](CC(=O)Nc2ccc(Oc3ccccc3)cc2)cc1 | ? | ? | -9% | 9.2µM* | -26%
O=c1[nH]c(CSc2nc3ccccc3[nH]2)nc2c1cnn2-c1ccccc1 | ? | ? | ? | ? | -29%
CC1(C)CC2CC(C)(CN2S(=O)(=O)c2cccc(C(=O)O)c2)C1 (stereo not drawn) | . | 14% | . | . | .
O=C(NCC1CCC2(CCN(Cc3cccn3-c3ccc(Cl)cn3)CC2)O1)c1ccccc1 (stereo not drawn) | . | . | -9% | . | -1%
Cc1ccc(-n2nnnc2C(=Cc2ccc(N(C)C)cc2)c2nnnn2-c2ccc(C)cc2)cc1 | ? | ? | -1% | ? | -1%
CCC(C)n1nccc1NC(=O)C(C)OC(=O)c1cc2ccccc2[nH]1 (stereo not drawn) | -4% | ? | . | -28% | .
Cc1cc(C)c2cc(CN(CCN3CCCC3)C(=O)Nc3ccc(F)cc3)c(=O)[nH]c2c1 | ? | ? | . | 4µM* | -22%
CCOC(=O)CSc1nc2ccccc2c(=O)n1CC1COc2ccccc2O1 (stereo not drawn) | 8% | 2.5µM* | . | -3% | .
COc1cc(OC)cc(C(=O)NCCCCCCNC(=O)c2cc(OC)cc(OC)c2)c1 | 17% | 7.1µM* | -19% | ? | -28%
Cc1cnc(C(=O)Nc2cccc(-c3nnc4n3CCCCC4)c2)cn1 | 10% | 3% | -12% | -10% | -6%
Cc1cccc(NC(=O)c2cc(Cl)ccc2[N+](=O)[O-])c1 | -9% | -29% | 6.3µM* | ? | ?
COc1ccc(OC)c(S(=O)(=O)N/N=C\c2ccc3c(c2)OCO3)c1 | 12%[46.1 µM] | -2% | i | 5%[46.1 µM] | -12%
Cc1ccc(-c2csc(NC(=O)c3ccc(C)o3)n2)cc1 | 0% | ? | -9% | 5% | 13%
CCn1cc(C(=O)NCc2ccc(Cl)cc2)c(=O)c2cc(S(=O)(=O)N(C)C3CCCCC3)ccc21 | ? | . | -4% | 2.8µM* | ?
O=[N+]([O-])c1cccc(N/N=C/c2cc([N+](=O)[O-])ccc2O)c1 | ? | -19% | -22% | ? | -24%
CCCCN(CC)CCCNC(=O)c1cc2c(=O)n(CC)c3ccccc3c2s1 | -2% | 25µM* | -10% | 11µM* | ?
COc1ccc(OC)c(C2=NS(=O)(=O)N(C)C(C(=O)Nc3ccc(F)cc3F)=C2)c1 | 3%[46.1 µM] | 14µM* | ? | -1%[46.1 µM] | ?
